Measured values published in article PMC4336329 (PLoS ONE, 2015).
The whole screen tested about 310,000 compounds, of which about 14,000 (4.5%) showed an effect of 50% or more. Effects have a minus sign here. For the sample, strong results were picked, then their nearest neighbours and some compounds at random.

Biological target: human ether-à-go-go-related gene (hERG) potassium channel (human, UniProt Q12809)
Assay: primary screen, population patch clamp on CHO cells stably expressing hERG; higher = less effect of the substance
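Also: peak tail current of the secondary pulse compared with the same well before compound.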

human ether-à-go-go-related gene (hERG) potassium channel, sequence (Q12809 whole entry, looked up): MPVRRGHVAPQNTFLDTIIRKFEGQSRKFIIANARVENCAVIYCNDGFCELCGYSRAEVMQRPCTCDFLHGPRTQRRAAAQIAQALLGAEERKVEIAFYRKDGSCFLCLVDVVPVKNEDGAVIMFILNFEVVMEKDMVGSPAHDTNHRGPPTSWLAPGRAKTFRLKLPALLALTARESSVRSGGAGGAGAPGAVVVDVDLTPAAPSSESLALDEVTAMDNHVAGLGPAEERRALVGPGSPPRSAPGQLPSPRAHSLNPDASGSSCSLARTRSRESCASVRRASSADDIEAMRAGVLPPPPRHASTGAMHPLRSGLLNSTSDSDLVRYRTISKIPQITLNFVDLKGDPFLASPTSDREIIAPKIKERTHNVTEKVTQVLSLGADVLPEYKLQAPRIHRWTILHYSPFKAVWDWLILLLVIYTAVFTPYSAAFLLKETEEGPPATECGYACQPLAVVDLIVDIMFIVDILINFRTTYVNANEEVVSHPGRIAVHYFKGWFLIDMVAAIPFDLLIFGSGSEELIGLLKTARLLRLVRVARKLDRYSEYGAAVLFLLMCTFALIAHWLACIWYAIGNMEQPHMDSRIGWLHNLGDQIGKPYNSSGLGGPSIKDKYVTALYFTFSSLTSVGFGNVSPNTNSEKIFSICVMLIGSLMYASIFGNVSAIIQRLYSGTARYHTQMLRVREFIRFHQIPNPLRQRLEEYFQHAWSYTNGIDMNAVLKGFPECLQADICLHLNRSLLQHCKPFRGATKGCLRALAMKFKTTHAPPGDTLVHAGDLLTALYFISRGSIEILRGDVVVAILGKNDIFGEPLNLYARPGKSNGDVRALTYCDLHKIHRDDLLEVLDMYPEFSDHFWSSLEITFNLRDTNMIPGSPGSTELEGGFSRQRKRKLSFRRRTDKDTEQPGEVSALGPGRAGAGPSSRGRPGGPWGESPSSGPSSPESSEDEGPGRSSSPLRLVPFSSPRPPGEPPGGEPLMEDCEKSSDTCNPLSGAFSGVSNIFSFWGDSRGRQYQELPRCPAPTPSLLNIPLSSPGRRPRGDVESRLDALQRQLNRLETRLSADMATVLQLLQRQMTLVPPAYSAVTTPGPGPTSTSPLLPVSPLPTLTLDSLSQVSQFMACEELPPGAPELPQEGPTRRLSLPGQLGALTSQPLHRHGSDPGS

Structure (SMILES)	hERG current change (%, negative = inhibition) at 10uM
CC(=O)c1ccc(NC(=O)c2cnn3c(C(F)F)cc(C4CC4)nc23)cc1	11.1%
CCCCCn1c(SCCOCC)nc2c1c(=O)[nH]c(=O)n2C	-46.8%
Cc1ccc2nc(NC(=O)CSc3nc(=O)n(CCCN(C)C)c4c3CCC4)sc2c1	-50.2%
Cn1c(=O)cc(OCC(=O)N2CCCc3ccccc32)c2ccccc21	-3.03%
CN1CCN(S(=O)(=O)c2ccc(N(C)Cc3ccc(OC(F)F)cc3)c([N+](=O)[O-])c2)CC1	-60.8%
CCCCNS(=O)(=O)c1ccc2nc(-c3cccnc3)cc(C(=O)NCC(OC)OC)c2c1	-2.03%
Cc1ccc(S(=O)(=O)N2CCOCC2)c2nsnc12	-3.38%
O=C1CS/C(=N\C(=O)N2c3ccccc3Sc3ccccc32)N1	5.96%
C/C=C/c1ccc(OCCN2CCc3ccccc3C2)c(OC)c1	-77.7%
CC(C)N1CCC(N2CCN(Cc3ccc(Oc4ncccn4)cc3)CC2CCO)CC1 (stereo not drawn)	23.9%
Cc1ccc(C)c(CN2CCC(CNC(=O)Nc3cccc(Cl)c3C)CC2)c1	-43.1%
COC(=O)C1=C(c2ccc(C(C)=O)cc2)C[C@@H]2CC[C@H]1N2C(=O)N1CCCCC1	-16.9%
Cn1c(SCC(=O)NNC(=O)c2ccc(Br)cc2)nnc1-c1cccnc1	25.6%
Cc1ccc2cc3cc(C(=O)N4CC(C)CC(C)C4)oc3nc2c1 (stereo not drawn)	1.38%
CN(C)c1nc(Nc2ccccc2)nc(N(C)C)n1	8.3%
N#CCCN(Cc1cccnc1)C(=S)Nc1ccc(OC(F)F)cc1	-78.2%
Cc1cccc(-c2nnc(SCC3CNC(=O)O3)n2-c2ccc(Cl)cc2)c1 (stereo not drawn)	-40.3%
CCCN1CCN(C(=O)C2CCCN(c3ncnc4c3nc3n4CCCCC3)C2)CC1 (stereo not drawn)	-1.04%
COc1ccc(N2CC(C(=O)Nc3ccc(F)cc3F)CC2=O)cc1 (stereo not drawn)	-0.618%
CCCOc1ccc(C(C)=O)cc1CN1CCOCC1.Cl	2.99%
Cc1cnc(C(=O)NC2CC(C)(C)Cc3c2cnn3-c2ccccc2)cn1 (stereo not drawn)	-39%
